# Experimental data: PubChem BioAssay (NCATS)
# Inconclusive results are not listed. Entries that show only a call come without a potency. Active and inactive are the calls of the source. The call rests on the fitted dose curve; in most records, active means well fitted cell-killing curve with a large enough effect; inconclusive means small, poorly fitted or top-dose-only effect; inactive means flat fitted curve, though single readings scatter. Peptide text beside a SMILES is read from it.
# Test: Cell Viability - LYMP2-009 (AID 968); further: nearly all actives have a fitted effect of over 55% in size
# Settings: LYMP2-009 lymphoblastoid cell viability; series mostly up to 92.2 µM
# From the text: NIH Chemical Genomics Center [NCGC]
# NIH Molecular Libraries Screening Centers Network [MLSCN]
# National Institutes of Environmental Health Sciences [NIEHS]
# National Toxicology Program [NTP]
# We have developed a 1536-well cell-based assay for quantitative high throughput screening (qHTS) against a number of cell lines to determine in vitro cytotoxicity of small molecules. This particular assay uses a human lymphoblastoid cell line (LYMP2-009) purchased from Coriell Institute for Medical Research.
# NCGC Assay Protocol Summary:
# The CellTiter-Glo luminescent cell viability assay (Promega) is a homogeneous method to measure the number of viable cells in culture. The end point readout of this assay is based on quantitation of intracellular ATP, an indicator of metabolic activity, using the luciferase reaction. Luciferase catalyzes the oxidation of beetle Luciferin to oxyluciferin and light in the presence of ATP. The luminescent signal is proportional to amount of ATP present.
# Using the CellTiter-Glo luminescent cell viability assay, the amount of cellular ATP was measured in the lymphoblastoid cell line with complete culture medium following compound treatment for 24 hours. The assay was performed in opaque white Kalypsys 1536-well plates. In the screen, tetraoctylammonium bromide was used as positive control. Library compounds were measured for their ability to cause acute toxicity in the cell line, as reflected by a decrease in intracellular ATP levels, in a concentration-dependent manner. […] AC50 values were determined from concentration-response data modeled with the standard Hill equation.
# qHTS protocol for CellTiter Glo lymphoblastoid cellular assay
# [Step] [Parameter] [Value] [Description]
# 1. Reagent; 5 uL; 2500 lymphoblastoid cells/well
# 2. Time; 5 hr; 37 C incubation
# 4. Controls; 23 nL; Tetraoctylammonium bromide 6.4pM to 92 uM
# 5. Time; 24 hr; 37 C incubation
# 6. Reagent; 5 uL; CellTiter Glo reagent
# 7. Time; 30 min; Room Temperature
# 8. Detection; Luminescence; Viewlux plate reader
# Keywords: cell viability, cytotoxicity, lymphoblastoid cell line, luminescence, NTPHTS, NTPHTS_NCGC, NIEHS, DSSTox, MLSMR, MLSCN, NIH Roadmap, qHTS, NCGC
# Potency means the concentration at half of the fitted maximal effect.
row,Structure (SMILES),Potency
1,Cc1ccc(C)c(OCCCC(C)(C)C(=O)O)c1,inactive
2,NS(=O)(=O)c1cc(C(=O)O)c(NCc2ccco2)cc1Cl,inactive
3,CCCc1cc(=O)[nH]c(=S)[nH]1,inactive
4,COC(=O)[C@H](Cc1ccccc1)NC(=O)[C@@H](N)CC(=O)O (H-Asp-Phe-OMe),inactive
5,COc1c2occc2cc2ccc(=O)oc12,inactive
6,CN(C)c1ccc2nc3ccc(=[N+](C)C)cc-3sc2c1,5.01 µM (active)
7,CC(=O)Nc1ccc(O)cc1,inactive
8,CCCCC(CC)COC(=O)C(C#N)=C(c1ccccc1)c1ccccc1 (stereo unspecified),inactive
9,Nc1ccc(S(N)(=O)=O)cc1,inactive
10,CS(=O)(=O)OCCCCOS(C)(=O)=O,inactive
11,c1ccc2[nH]c(-c3cscn3)nc2c1,inactive
